This passage reports growth results from PubChem BioAssay (NCI).

The panel holds about 83,000 compounds, 20% with a hit somewhere; the sample as a whole holds those more often.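 Interpretation: 100, growth as untreated; towards 0, rising growth inhibition; 0, no net growth; 0 to -100, cell death. Compounds scoring below 10 were considered active.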 Calls of active or inactive are those of the source.

The test system of the assay is NCI-H522 lung. Description: NCI-60 one-dose screen, 48 h (100 = growth as untreated, 0 = no growth, -100 = all killed). To be noted: 10 µM unless noted.
With `Clc1ccc2c(NCCCNc3nc(-n4ccnc4)nc4ccccc34)ccnc2c1`, the growth is 89% (inactive).
Take `c1ccc(CCNc2ncnc3[nH]ncc23)cc1`: the growth was 85.5% (inactive).
As for `CC[C@]1(O)C[C@@H]2CN(CCc3c([nH]c4ccccc34)[C@@](C(=O)OC)(c3cc4c(cc3OC)N(C)[C@H]3[C@@](O)(C(N)=O)[C@H](O)[C@]5(CC)[C@@H]6C[C@@H]6CN6CC[C@]43[C@@H]65)C2)C1`, the growth is -32.3% (active).
For the compound `Cc1ccc(-c2onc3c(=O)[nH]nc(-c4ccccc4)c23)cc1`, the growth is -19.5% (active).
As for `Cc1cc(N2CCCCC2)nc(NC2CCCC(Nc3ccnc4cc(Cl)ccc34)C2)n1` (centres undefined), the growth was -54.6% (active).
To `COc1cc2nc(N3CCCC3)nc(NCCc3ccccc3)c2cc1OC` belongs 61.7% (inactive).
Consider `O=C(COc1ccc(/C=C2\CSc3ccccc3C2=O)cc1)Nc1nccs1`, for which the growth is 7.48% (active).
Consider `Oc1cccc(-c2nc(N3CCOCC3)c3c4c(sc3n2)CCCC4)c1`, for which the growth is 42.2% (inactive).
On to `COc1ccc(/C=C2\Oc3cc(OCCCCN4CCCC4)ccc3C2=O)cc1`, for which the growth is 91.9% (inactive).
Turning to `Brc1ccc(-c2csc(Nc3ccccn3)n2)cc1`, the growth is 78.2% (inactive).
Regarding `Cc1ccc2c(C(C[N+](=O)[O-])c3ccccc3)c(-c3ccccc3)[nH]c2c1` (centres undefined), the growth was -37.8% [9.5 µM] (active).
In the case of `Nc1ccc(-c2cc3c(Nc4ccc(Oc5cccc(C(F)(F)F)c5)c(Cl)c4)ncnc3s2)cc1`, the growth is 53.6% (inactive).
Regarding `COc1ccc(C(=S)N2CCN(c3cccc(Cl)c3)CC2)cc1`, the growth was 108% (inactive).
Consider `O=C(CCCCC(=O)N/N=C\c1ccccc1O)N/N=C\c1ccccc1O`, for which the growth is 46.4% (inactive).
As to `CN1C(=O)C2(SCC(C(=O)NCc3ccccc3)N2C(=O)C2CCCCC2)c2ccccc21` (centres undefined), the growth was 75.4% (inactive).
For `O=C(C(=O)c1ccc2c(c1)OCO2)c1ccc2c(c1)OCO2`, the growth was 102% (inactive).
As for `C=C1C(=O)O[C@H]2[C@H]1CC/C(COC(=O)NCc1ccc(OC)c(OC)c1)=C\CC[C@@]1(C)O[C@@H]21`, the growth was -65.5% (active).
Under `CCNc1ncnc2c1cnn2C1CCCO1` (centres undefined) stands 111% (inactive); under `COc1ccc2c(c1)c(-c1nonc1-c1cn(C)c3ccccc13)cn2C`, 9.96% (active).
Turning to `Nc1ccc(S(=O)(=O)O)c2ccc(N=Nc3ccc(N=Nc4ccc(S(=O)(=O)O)cc4)c4ccccc34)c(O)c12`, the growth was 89.4% (inactive).
In the case of `CCOc1ccc(C(C)=O)cc1NC(=O)c1cccc(-c2nnn(CC)n2)c1`, the growth was -38.3% (active).
Under `O=C1CSC(=S)N1CCc1ccc(O)cc1` stands 46.8% (inactive); under `COC(=O)c1ccc2oc(NC(=O)c3ccc(Nc4ccc([N+](=O)[O-])cc4C)c([N+](=O)[O-])c3)nc2c1`, 94.4% (inactive).
For `CC(C)n1c(/C=C/[C@@H](O)C[C@@H](O)CC(=O)O)c(-c2ccc(F)cc2)c2ccccc21`, the growth is 0.551% (active).
